{
  "source": "PubChem BioAssay AID651718",
  "about": "(The Scripps Research Institute Molecular Screening Center, 2012)",
  "note": "About 2,700 (0.75%) of roughly 360,000 compounds were called active. This is one part of a sample in which actives are shown more often than they occur. A number with no mark means an inactive call. No stated cut-off is given here; in the data, active means inhibition above about 4.5%; inactive means the rest.",
  "data": [
    {"tested_on": "Methionine sulfoxide reductase A (Bos taurus)", "assay": "inhibition of methionine sulfoxide reductase A – biochemical, absorbance, bovine, HTS, primary screen (AID 651718);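 further: 0% = vehicle wells with enzyme and 100% = reference inhibitor wells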", "settings": "purified bovine MsrA, absorbance read-out; at 15.5 µM; stronger effect = higher value", "values": [
      {"smiles": "CCOC(=O)CNC(=O)N(C)[C@H]1C[C@H]2c3[nH]c4c(-c5ccc6c(c5)OCO6)cccc4c3CCN2C(=O)[C@H]1[C@H](C)O", "inhibition": "0.91%"},
      {"smiles": "CC(=O)Nc1ccc2nc(NC(=O)CS(=O)(=O)c3ccc(F)cc3)sc2c1", "inhibition": "1.73%"},
      {"smiles": "CC(C)OCCCNC(=S)N1CCC(C(=O)c2ccc3c(c2)OCCO3)CC1", "inhibition": "-0.4%"},
      {"smiles": "C[C@H]1[C@H](c2ccccc2)Oc2cc(Br)ccc2S(=O)(=O)N1Cc1cccc(F)c1", "inhibition": "-0.62%"},
      {"smiles": "COC(=O)C1=C(C)N(Cc2ccc(F)cc2)C(=S)NC1c1cccc(Cl)c1", "note": "(stereo not given)", "inhibition": "0%"},
      {"smiles": "COc1cccc(C2=CC(=O)C[C@H](c3ccc(F)cc3)C2)c1OC", "inhibition": "6.7% (active)"},
      {"smiles": "O=C1[C@@H](c2ccccc2)[C@@H](c2ccccc2)N1c1ccccc1", "inhibition": "0%"},
      {"smiles": "CC1CC(=NNC(=O)C2COc3ccccc3O2)CC(C)(C)C1", "note": "(stereo not given)", "inhibition": "-0.12%"},
      {"smiles": "Cc1cc(Cl)ccc1OCc1nc(-c2ccncc2)no1", "inhibition": "0.44%"},
      {"smiles": "CC(/C=N/NC(=O)c1ccncc1)=C\\c1ccco1", "inhibition": "4.8% (active)"},
      {"smiles": "CCCN1C(=O)c2[nH]nc(-c3ccccc3)c2C1c1ccccc1", "note": "(stereo not given)", "inhibition": "0.64%"},
      {"smiles": "CCOC(=O)C1=C(C(=O)OCC)C2N(Cc3ccc(C#N)cc3)c3ccccc3[C@@]23C[C@@H](C(=O)OC)N(S(=O)(=O)c2ccc(F)cc2)C3=N1", "note": "(stereo not given in full)", "inhibition": "1.03%"},
      {"smiles": "Cc1cccc(N2CCN(c3ccc(C(N)=O)cc3[N+](=O)[O-])CC2)c1C", "inhibition": "-0.25%"},
      {"smiles": "Cc1ccccc1C(CC(=O)c1cccs1)C(C#N)C#N", "note": "(stereo not given)", "inhibition": "5.15% (active)"},
      {"smiles": "O=C(N/N=C/c1ccc(O)c(O)c1)C1c2ccccc2Oc2ccccc21", "inhibition": "0.85%"},
      {"smiles": "CC(=O)c1ccccc1OCc1ccc(C(=O)c2ccccc2)cc1", "inhibition": "0.66%"},
      {"smiles": "COc1ccc(/C=N\\NC(=O)c2sc(N)nc2C)cc1OC", "inhibition": "7.88% (active)"},
      {"smiles": "O=c1[nH]c2ccc(S(=O)(=O)N3CCCC3)cc2[nH]1", "inhibition": "-0.78%"},
      {"smiles": "CC(C)CC(CC(C)C)=NNC(=O)c1ccc(CSc2nncn2C)cc1", "inhibition": "-0.77%"},
      {"smiles": "CC(=O)C1=C(C)N(Cc2ccccc2)C(=S)NC1c1cccc(Br)c1", "note": "(stereo not given)", "inhibition": "0.33%"},
      {"smiles": "CC(C)Oc1c(Br)cc(Br)cc1/C=N/NC(N)=S", "inhibition": "6.79% (active)"},
      {"smiles": "COc1ccc(CN2CCC(C)(Oc3cccc(F)c3)C2)c2ccccc12", "note": "(stereo not given)", "inhibition": "0.31%"},
      {"smiles": "COC(=O)Nc1nc2ccc(C(=O)C3CC3)cc2[nH]1", "inhibition": "1.54%"},
      {"smiles": "CC(=O)c1sc2nc(SCC(=O)N3CCCCC3)[nH]c(=O)c2c1C", "inhibition": "6.38% (active)"},
      {"smiles": "COC(=O)C(C(=O)OC)c1ccccc1NS(=O)(=O)c1cccc2ccccc12", "inhibition": "-0.65%"}
    ]}
  ]
}
